Shown is part of a subset that was picked to be rich in hits.
LmPK inh: qHTS Assay for Inhibitors of Leishmania Mexicana Pyruvate Kinase (LmPK); Q27686; purified LmPK, Kinase-Glo ATP luminescence, 1 h; Potency, µM (series often up to 57.5 µM), actives largely listed as inhibitors; actives 0.37% (n = 290,000); AID 1721, 2009
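Pyruvate kinase activity monitored as ATP production (luciferase luminescence). Conditions: 0.1 nM enzyme, 0.5 mM PEP, 0.1 mM ADP, 1 h, RT; normalized against uninhibited and no-enzyme wells.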
Sm TGR block: qHTS Assay for the Inhibitors of Schistosoma Mansoni Peroxiredoxins. Potency, µM (highest dose often 114 µM), usual class: inhibitors. AID 485364, 2010. actives 3% (n = 360,000). purified TGR, DTNB reduction, TNB absorbance 405 nm; note: nearly all actives have a fitted effect of over 60% in size
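Kinetic colorimetric format: TGR-catalysed, NADPH-driven DTNB reduction monitored via TNB absorbance. Enzyme dispensed at 20 nM; compound exposure 15 min at room temperature before reaction start.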
TbPYK inhibitor: qHTS of Trypanosoma Brucei Inhibitors; pyruvate kinase (Trypanosoma brucei), Q57TT1; TbPYK enzyme, Kinase-Glo Plus ATP luminescence, 45 min; Potency, µM (top dose mostly 76.8 µM), hits mostly inhibitors; actives 0.12% (n = 410,000); note: nearly all actives have a fitted effect of over 50% in size
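Luminescence from Kinase-Glo Plus, added after a 45-minute room-temperature reaction, served as the end-point read-out. The enzyme and substrate were preincubated with compound before ADP (130 uM final) initiated turnover. Concentration-effect curves came from normalized qHTS data.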
Shiga inhibitor: A qHTS for Small Molecule Inhibitors of Shiga Toxin; Vero cells, Shiga toxin protein synthesis inhibition reporter; actives 9.2% (n = 290,000); inhibition, % at 38.7 µM; in the data active = inhibition mostly above about 28%, no sharp cut-off; inactive = mostly below about 43%
Giardia FBPA inh: qHTS Assay for Inhibitors of Fructose-1,6-bisphosphate Aldolase from Giardia Lamblia; A8B2U2; purified Giardia FBPA; Potency, µM (highest dose often 59.6 µM), actives largely listed as inhibitors; actives 0.71% (n = 290,000); note: nearly all actives have a fitted effect of over 55% in size
Target sequence (A8B2U2 whole entry, looked up): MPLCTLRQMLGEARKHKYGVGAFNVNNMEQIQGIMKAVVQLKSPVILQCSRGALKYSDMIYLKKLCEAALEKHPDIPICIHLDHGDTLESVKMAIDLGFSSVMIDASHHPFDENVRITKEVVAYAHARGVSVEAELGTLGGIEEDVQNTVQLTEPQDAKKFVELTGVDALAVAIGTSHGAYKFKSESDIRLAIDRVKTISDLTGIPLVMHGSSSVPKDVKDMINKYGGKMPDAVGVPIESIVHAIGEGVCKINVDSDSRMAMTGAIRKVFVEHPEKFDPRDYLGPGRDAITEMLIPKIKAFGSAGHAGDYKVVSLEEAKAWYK
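Giardia FBPA (40 nM reagent) was preincubated 10 min at RT with compound (up to 57.5 uM final), then substrate plus GAPDH/TPI/NAD/arsenate coupling system with diaphorase/resazurin was added; resorufin fluorescence (525/598 nm) was read after 20 min.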
Cycloheximide cs: Cycloheximide Counterscreen for Small Molecule Inhibitors of Shiga Toxin; actives 12% (n = 300,000); cell reporter, cycloheximide protein synthesis inhibition counterscreen; max response, %; AID 2314, 2010; in the data active = max response mostly above about 13%, no sharp cut-off; inactive = mostly below about 14%; note: read at 38.3 µM for the half of the compounds with a filed dose
A number is an active result; n = inactive; u = inconclusive; x = not tested or not shown. Unless noted, calls come from the whole dose curve; as a rule, active = well fitted curve in the direction sought with a large enough effect; inconclusive = small, poorly fitted or top-dose-only effect, or another doubt; inactive = no such curve, though single readings can be large; an effect the other way counts as inactive or inconclusive.

SMILES	LmPK inh	Sm TGR block	TbPYK inhibitor	Shiga inhibitor	Giardia FBPA inh	Cycloheximide cs
Cc1ccnc2c1ccc1ccccc12	n	n	n	n	n	16
N#Cc1cn(-c2ccccc2)nc1-c1ccco1	n	44.7µM	x	n	n	n
CC(C)C(=O)Nc1cccc(-c2cn3ccccc3n2)c1	n	n	n	n	n	13.8
S=c1[nH]nc(-c2ccc(Cl)cc2)n1Cc1ccccc1	13µM	n	u	n	n	n
CN(C)c1cccc(NC(=O)CCc2ccccc2)c1	n	n	n	68	u	18
Cc1ccc(-c2noc(CNC(=O)c3ccc(C)c(Cl)c3)n2)cc1	x	n	n	x	x	x
CCNC(=S)NNC(=O)c1cc(-c2cccc(OCC)c2)nc2ccccc12	n	n	n	n	n	14
O=C1c2cccc(OCC(=O)N3CCCc4ccccc43)c2CCN1Cc1ccc(F)cc1	n	n	n	n	n	n
CC(=O)Oc1ccc(-c2cc3ccc(OC(C)=O)cc3oc2=O)cc1	x	x	n	x	x	x
CCCn1cnc2cc(NCc3ccccc3O)ccc21	n	n	n	113	n	39
Cc1ccc(/C=N/n2c(C)nnc2C)s1	n	n	n	n	n	n
CCSc1nc(C2CC2)cc(-c2cccs2)c1C#N	n	n	n	n	n	16
O=C1c2ccccc2C(Nc2ccc3c(c2)OCCO3)N1c1ccc(Cl)cn1 (configuration not stated)	n	n	n	n	n	9.9
Cc1cn2c(=O)cc(COc3cccc(NC(=O)c4ccc(C(C)(C)C)cc4)c3)nc2s1	x	n	n	x	x	x
CCc1ccc(CNC(=O)CN2CCSc3ccccc32)cc1	x	n	n	x	x	x
c1ccc(-c2nnsc2-c2nc3ccccc3[nH]2)cc1	n	n	n	43	n	23
Cc1ccc(N2CCN(C3=NC(=O)C(Cc4ccccc4)S3)CC2)cc1 (configuration not stated)	n	n	n	n	n	n
Cc1cc(Cl)ccc1NC(=S)Nc1ccccn1	n	n	n	23	n	33
Cc1nc2c(-c3ccccc3)cnn2c(N)c1-c1ccccc1	n	n	n	n	n	n
CCOc1ccc(N(CC(=O)NC2CCCCC2C)S(=O)(=O)c2c(C)noc2C)cc1 (configuration not stated)	n	n	n	n	x	13.9
Cc1nc(SCc2nnc(-c3ccc(Cl)cc3)o2)c2c3c(sc2n1)CCC3	n	n	x	n	n	n
O=C(CSc1nnc(-c2cccnc2)n1Cc1ccco1)N1CCc2ccccc21	n	45µM	n	n	n	n
CC(C)(C)c1csc(NC(=O)c2c(F)c(F)c(F)c(F)c2F)n1	n	n	n	n	n	n
